Of roughly 7,900 targets only a part is listed; those with a hit were picked by preference. About 0.6% of all pairs of compound and target were hits. A number with no mark means an inactive call.

Sequence of UniProt Q9H300 (Q9H300 whole entry, looked up): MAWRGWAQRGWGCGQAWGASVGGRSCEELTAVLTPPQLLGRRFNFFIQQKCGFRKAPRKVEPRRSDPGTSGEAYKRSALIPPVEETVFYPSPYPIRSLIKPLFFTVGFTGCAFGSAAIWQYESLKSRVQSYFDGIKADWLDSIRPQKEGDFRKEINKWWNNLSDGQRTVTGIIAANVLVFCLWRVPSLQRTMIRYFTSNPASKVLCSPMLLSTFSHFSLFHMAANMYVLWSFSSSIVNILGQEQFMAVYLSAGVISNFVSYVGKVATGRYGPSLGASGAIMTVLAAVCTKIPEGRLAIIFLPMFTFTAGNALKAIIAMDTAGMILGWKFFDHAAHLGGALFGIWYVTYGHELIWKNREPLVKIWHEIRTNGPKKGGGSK
Sequence of UniProt Q15257 (Q15257 whole entry, looked up): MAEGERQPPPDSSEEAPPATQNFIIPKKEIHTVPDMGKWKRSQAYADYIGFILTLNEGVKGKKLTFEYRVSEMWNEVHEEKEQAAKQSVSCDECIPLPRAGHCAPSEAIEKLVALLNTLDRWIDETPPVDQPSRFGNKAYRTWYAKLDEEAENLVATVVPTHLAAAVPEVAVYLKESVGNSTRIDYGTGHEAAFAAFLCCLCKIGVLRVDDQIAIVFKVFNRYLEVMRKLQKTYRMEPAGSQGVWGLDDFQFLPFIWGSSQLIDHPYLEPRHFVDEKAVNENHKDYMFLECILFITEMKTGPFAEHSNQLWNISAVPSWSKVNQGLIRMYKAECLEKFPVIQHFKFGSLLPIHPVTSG
Sequence of UniProt P46019 (P46019 whole entry, looked up): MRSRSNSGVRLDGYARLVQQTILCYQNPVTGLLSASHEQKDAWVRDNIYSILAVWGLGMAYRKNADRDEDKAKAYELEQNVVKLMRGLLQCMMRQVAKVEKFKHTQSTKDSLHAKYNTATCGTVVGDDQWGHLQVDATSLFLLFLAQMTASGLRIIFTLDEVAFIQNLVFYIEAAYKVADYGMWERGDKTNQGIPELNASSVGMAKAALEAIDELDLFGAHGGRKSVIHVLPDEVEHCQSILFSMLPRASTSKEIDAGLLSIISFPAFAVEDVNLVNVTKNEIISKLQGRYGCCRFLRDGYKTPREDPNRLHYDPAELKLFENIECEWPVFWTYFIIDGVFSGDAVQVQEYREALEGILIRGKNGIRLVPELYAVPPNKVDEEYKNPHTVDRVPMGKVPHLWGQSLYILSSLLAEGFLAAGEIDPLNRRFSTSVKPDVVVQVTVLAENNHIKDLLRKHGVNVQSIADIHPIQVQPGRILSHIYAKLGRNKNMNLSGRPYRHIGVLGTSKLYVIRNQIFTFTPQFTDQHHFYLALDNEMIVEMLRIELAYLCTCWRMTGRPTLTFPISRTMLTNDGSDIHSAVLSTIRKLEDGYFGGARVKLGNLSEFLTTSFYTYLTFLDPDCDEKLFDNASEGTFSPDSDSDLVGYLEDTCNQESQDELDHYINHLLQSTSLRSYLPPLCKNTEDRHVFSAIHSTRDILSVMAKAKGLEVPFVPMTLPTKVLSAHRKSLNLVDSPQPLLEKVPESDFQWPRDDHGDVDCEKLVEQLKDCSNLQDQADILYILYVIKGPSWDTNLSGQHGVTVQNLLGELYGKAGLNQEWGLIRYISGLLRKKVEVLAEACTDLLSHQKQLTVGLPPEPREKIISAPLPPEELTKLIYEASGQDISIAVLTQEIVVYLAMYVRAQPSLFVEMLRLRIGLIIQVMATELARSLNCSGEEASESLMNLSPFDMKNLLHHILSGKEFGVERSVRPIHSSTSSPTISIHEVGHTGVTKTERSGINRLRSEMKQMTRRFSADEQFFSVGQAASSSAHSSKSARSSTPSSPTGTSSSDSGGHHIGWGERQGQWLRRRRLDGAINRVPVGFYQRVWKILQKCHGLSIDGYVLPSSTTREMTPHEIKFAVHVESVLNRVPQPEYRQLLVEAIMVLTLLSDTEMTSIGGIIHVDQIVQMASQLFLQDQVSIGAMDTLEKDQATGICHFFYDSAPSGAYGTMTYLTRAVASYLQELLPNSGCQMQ
Sequence of UniProt P0CG38 (P0CG38 whole entry, looked up): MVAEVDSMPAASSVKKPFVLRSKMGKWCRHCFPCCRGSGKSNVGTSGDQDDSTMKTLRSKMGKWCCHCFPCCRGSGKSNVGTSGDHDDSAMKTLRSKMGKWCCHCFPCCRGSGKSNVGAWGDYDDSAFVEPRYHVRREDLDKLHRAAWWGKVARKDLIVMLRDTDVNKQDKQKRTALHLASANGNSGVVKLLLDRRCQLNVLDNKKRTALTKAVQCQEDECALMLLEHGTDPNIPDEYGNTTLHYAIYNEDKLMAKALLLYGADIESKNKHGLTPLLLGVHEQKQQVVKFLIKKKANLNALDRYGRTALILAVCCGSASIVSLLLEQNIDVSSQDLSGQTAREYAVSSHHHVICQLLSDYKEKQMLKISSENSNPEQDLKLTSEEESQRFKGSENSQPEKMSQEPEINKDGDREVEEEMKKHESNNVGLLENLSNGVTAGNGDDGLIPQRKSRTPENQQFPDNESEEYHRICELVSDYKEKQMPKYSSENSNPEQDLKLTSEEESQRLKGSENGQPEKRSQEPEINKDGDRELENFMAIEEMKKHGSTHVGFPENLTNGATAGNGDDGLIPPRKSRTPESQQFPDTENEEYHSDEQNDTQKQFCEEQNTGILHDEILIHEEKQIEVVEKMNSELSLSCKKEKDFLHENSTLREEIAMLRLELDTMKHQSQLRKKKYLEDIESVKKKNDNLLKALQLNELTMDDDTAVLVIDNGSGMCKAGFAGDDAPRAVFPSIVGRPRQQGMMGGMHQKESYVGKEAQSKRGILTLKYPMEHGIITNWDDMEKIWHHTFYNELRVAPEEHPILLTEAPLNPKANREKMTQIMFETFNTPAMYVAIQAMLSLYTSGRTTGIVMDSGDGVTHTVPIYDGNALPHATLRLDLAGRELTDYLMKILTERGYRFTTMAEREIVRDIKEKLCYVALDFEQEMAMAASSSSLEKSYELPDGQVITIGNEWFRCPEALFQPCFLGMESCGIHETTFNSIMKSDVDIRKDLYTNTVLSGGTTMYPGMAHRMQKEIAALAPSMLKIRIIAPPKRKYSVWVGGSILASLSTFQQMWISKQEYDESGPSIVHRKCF
Sequence of UniProt Q01970 (Q01970 whole entry, looked up): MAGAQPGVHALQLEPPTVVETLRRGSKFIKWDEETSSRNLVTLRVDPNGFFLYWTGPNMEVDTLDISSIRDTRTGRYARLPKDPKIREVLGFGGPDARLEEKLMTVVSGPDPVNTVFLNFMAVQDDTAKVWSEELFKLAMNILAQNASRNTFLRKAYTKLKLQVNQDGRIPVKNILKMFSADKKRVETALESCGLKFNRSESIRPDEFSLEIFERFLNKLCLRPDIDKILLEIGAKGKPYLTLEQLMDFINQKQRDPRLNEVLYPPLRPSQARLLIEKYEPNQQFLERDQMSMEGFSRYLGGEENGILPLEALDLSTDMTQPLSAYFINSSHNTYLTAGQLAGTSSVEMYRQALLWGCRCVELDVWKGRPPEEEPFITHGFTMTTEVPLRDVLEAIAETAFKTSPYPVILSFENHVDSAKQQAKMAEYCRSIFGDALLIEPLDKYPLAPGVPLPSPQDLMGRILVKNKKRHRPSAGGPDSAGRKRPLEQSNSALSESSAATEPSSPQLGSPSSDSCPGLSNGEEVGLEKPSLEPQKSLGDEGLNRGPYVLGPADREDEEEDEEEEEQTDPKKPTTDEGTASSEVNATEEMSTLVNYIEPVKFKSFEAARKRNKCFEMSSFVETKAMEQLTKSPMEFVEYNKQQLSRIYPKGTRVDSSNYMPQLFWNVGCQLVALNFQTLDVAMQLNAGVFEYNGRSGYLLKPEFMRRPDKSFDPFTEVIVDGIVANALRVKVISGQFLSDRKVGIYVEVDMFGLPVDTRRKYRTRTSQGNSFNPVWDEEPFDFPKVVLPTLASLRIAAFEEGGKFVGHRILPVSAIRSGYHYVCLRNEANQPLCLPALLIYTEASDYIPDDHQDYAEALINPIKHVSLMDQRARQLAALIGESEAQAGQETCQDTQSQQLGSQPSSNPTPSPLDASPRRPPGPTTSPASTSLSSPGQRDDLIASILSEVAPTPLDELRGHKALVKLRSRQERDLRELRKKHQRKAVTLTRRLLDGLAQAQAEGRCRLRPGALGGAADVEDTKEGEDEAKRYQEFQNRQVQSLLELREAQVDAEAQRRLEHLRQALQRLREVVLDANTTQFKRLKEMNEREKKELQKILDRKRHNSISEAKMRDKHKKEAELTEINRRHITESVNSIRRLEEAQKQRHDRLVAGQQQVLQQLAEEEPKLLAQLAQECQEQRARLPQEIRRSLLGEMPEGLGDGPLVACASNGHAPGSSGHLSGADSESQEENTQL
Sequence of UniProt Q9Y244 (Q9Y244 whole entry, looked up): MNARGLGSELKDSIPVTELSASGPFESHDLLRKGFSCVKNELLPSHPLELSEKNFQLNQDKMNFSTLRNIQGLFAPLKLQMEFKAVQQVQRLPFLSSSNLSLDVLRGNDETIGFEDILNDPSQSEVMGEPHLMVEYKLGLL
Sequence of UniProt O75340 (O75340 whole entry, looked up): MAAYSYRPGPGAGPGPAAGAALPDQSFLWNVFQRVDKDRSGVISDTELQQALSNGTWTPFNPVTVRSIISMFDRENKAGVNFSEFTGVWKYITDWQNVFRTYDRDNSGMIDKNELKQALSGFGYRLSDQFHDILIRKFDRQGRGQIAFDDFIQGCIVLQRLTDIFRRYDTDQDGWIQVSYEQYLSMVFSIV
Sequence of UniProt P49642 (P49642 whole entry, looked up): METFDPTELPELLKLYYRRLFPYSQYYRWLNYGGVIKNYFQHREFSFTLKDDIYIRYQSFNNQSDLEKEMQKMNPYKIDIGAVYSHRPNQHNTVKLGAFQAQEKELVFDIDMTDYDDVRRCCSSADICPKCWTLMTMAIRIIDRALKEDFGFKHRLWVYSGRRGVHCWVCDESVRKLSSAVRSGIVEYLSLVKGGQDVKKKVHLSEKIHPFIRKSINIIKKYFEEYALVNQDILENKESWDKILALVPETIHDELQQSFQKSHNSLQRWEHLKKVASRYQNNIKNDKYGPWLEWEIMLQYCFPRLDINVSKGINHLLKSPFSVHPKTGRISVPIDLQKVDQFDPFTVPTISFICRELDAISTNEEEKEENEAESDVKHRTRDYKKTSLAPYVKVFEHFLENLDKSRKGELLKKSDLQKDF

Compound in the assay: COC(=O)[C@H](CCSC)NC(=O)C1=C(C=C(C=C1)NC[C@H](CS)N)C2=CC=CC=C2
Kind of assay: log2 fold change, soluble protein after heating vs DMSO (PISA); higher = thermal stabilisation; K562 cells, 10 uM, 30 min; active = over 0.2 and 3.5 SD of the protein, either way, in both replicates (recomputed). The method in brief:
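Quantification of soluble protein used TMTpro 16plex LC-MS/MS, with channel sums equalised. Samples were the supernatant after 21,000xg for 90 min of pooled aliquots from K562 cells (2×10^6 cells/mL) treated with 10 μM compound for 30 min, heated for 3 min over 48°C-58°C, and extracted in PBS with 0.5% NP-40 at 4°C. Values, from duplicates, describe thermal stability against control samples on a log2 fold-change scale.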
For the target PYGB (UniProt P11216), the log2 fold change is -0.009.

As to PLCB3 (UniProt Q01970), the log2 fold change is -0.083.

In the case of POLR2M (UniProt P0CAP2), the log2 fold change is 0.017.

As to PEX16 isoform 2 (UniProt Q9Y5Y5), the log2 fold change was 0.05.

For PTPA (UniProt A6PVN8), the log2 fold change is 0.039.

With PARN (UniProt O95453), the log2 fold change is 0.014.

Turning to PKM (UniProt P14618), the log2 fold change was 0.011.

On to PRIM1 (UniProt P49642), for which the log2 fold change is -0.082.

Take PCK2 (UniProt Q16822): the log2 fold change is 0.01.

In the case of POLR2G (UniProt P62487), the log2 fold change was -0.03.

With PTDSS1 (UniProt P48651), the log2 fold change was 0.01.

In the case of PHKA2 (UniProt P46019), the log2 fold change was -0.03.

For the target PISD (UniProt Q9UG56), the log2 fold change was 0.028.

Consider PIP4P1 isoform 2 (UniProt Q86T03), for which the log2 fold change was 0.015.

For the target PGGT1B (UniProt P53609), the log2 fold change was 0.227 (active).

As for PCLAF (UniProt Q15004), the log2 fold change was 0.093.

As for POLR3K (UniProt Q9Y2Y1), the log2 fold change is 0.015.

Consider POLR2K (UniProt P53803), for which the log2 fold change was -0.063.

Regarding PCBP1 (UniProt Q15365), the log2 fold change is -0.034.

On to PCNT (UniProt O95613), for which the log2 fold change was 0.091.

Regarding PTGR2 (UniProt Q8N8N7), the log2 fold change was -0.043.

For the target PLIN2 (UniProt Q99541), the log2 fold change is 0.047.

Regarding PDCD6 (UniProt O75340), the log2 fold change was 0.004.

In the case of PYGL (UniProt P06737), the log2 fold change was 0.008.

As for POTEI (UniProt P0CG38), the log2 fold change is -0.016.

For POLR1A (UniProt O95602), the log2 fold change is 0.115.

As to POMP (UniProt Q9Y244), the log2 fold change was 0.136.

Consider PPP2R5E (UniProt Q16537), for which the log2 fold change is -0.017.

On to PSMA3 (UniProt P25788), for which the log2 fold change is 0.

With PRPF3 (UniProt O43395), the log2 fold change is -0.025.

For the target PNPLA8 (UniProt Q9NP80), the log2 fold change was -0.01.

Take PRMT3 (UniProt O60678): the log2 fold change is -0.064.

Turning to PRIM2 (UniProt P49643), the log2 fold change was -0.055.

Regarding PFAS (UniProt O15067), the log2 fold change is -0.075.

Turning to PARL (UniProt Q9H300), the log2 fold change is 0.015.

Regarding PDPK1 (UniProt O15530), the log2 fold change was 0.

For the target PTPA (UniProt Q15257), the log2 fold change was 0.003.

Values taken from the supplement of paper PMC10849652.
